# Measurements as given in PubChem BioAssay (NCATS).
# Unmarked numbers belong to inactive results. The source made the active and inactive calls. Calls follow the shape of the dose curve; as a rule, active = well fitted curve in the direction sought with a large enough effect; inconclusive = small, poorly fitted or top-dose-only effect, or another doubt; inactive = no such curve, though single readings can be large or run the other way.
# Biological target: Galactokinase (Homo sapiens) (UniProt P51570)
# Sequence (P51570 whole entry, looked up): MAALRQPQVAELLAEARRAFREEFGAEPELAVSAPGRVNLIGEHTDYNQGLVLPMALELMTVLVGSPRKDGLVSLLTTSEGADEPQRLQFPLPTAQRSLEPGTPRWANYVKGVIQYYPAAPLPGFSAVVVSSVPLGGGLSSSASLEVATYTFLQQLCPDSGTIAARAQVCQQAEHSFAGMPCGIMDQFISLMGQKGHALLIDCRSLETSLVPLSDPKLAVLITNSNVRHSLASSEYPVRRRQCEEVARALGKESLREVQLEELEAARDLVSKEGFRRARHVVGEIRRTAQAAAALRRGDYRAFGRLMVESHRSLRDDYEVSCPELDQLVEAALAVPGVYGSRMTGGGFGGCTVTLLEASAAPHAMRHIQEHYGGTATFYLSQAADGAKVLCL
# Assay: qHTS Validation Assay for Inhibitors of Human Galactokinase (GALK) (AID 493189); also: 0% is about no effect
# Settings: purified human GALK enzyme activity, qHTS 7-point titration; series mostly up to 57.5 µM; activity change, negative = inhibition: at the top concentration
# From the text: NIH Molecular Libraries Probe Production Centers Network [MLPCN]
# NIH Chemical Genomics Center [NCGC]
# Assay Submitter (PI): Kent Lai (University of Utah School of Medicine, 50 N Mario Capecchi Drive, Salt Lake City, UT 84132)
# Inherited deficiency of galactose-1-phosphate uridyltransferase (GALT) can result in a potentially lethal disorder called Classic Galactosemia (OMIM 230400). Several lines of evidence indicate that an elevated level of galactose-1-phosphate (gal-1-p), the product of galactokinase (GALK), is a major, if not sole, pathogenic mechanism in patients with classic galactosemia. Therefore, finding inhibitors of GALK is a potential novel therapy for this inherent metabolic disease and is the long term goal of this project.
# GALK (provided by the assay submitter) was assayed using ATP and D-(+)-Galactose (Sigma-Aldrich cat# G0750) as substrates. Promega Kinase-Glo Plus (cat# V3774) technology was used to detect the residual ATP following kinetic reaction. Briefly, the Kinase-Glo Plus contains Ultra-Glo [2] luciferase and D-luciferin which generates a bioluminescence signal from the remaining ATP.
# NCGC Assay Protocol Summary:
# Three uL/well of ATP-buffer solution (35 uM ATP, 20mM HEPES pH8.0, 5 mM MgCl2, 60 mM NaCl, 1 mM DTT, 0.01% BSA final concentration) was dispensed into 1536-well, assay plates (Greiner, solid white medium-binding plates) with Aurora Discovery BioRAPTR Flying Reagent Dispenser (FRD; Beckton-Dickenson). Compound solution (23 nL) was transferred to the assay plate using the Kalypsys 1536-pin tool. One uL/well GALK-galactose solution (5 nM GALK, 100 uM galactose, 20 mM HEPES pH8.0, 5 mM MgCl2, 60 mM NaCl, 1 mM DTT, 0.01% BSA final concentration) was then added using the FRD yielding a total kinase reaction volume of 4 uL/ well. After 1 hour of room temperature incubation, 4 uL Kinase-Glo Plus reagent was added for a final assay volume of 8 uL/ well. Luminescence was detected with the ViewLux plate reader (Perkin Elmer, Waltham, MA) after 10 min incubation using a 1 sec exposure time and 2x binning.
SMILES,"activity change, negative = inhibition [%]",Potency
N[C@@H](Cc1c[nH]c2ccccc12)C(=O)O,-0.0442,
CCC(=O)N1CCN(C(=O)c2ccccc2)CC1,1.15,
C[N+](C)(C)CC=O,-4.08,
CCCCOc1cc(CC2CNC(=O)N2)ccc1OC (stereo not given),0.144,
N=C(N)c1ccc(OCCCCCOc2ccc(C(=N)N)cc2)cc1 (tested in a mixture with another compound),0.907,
CC(C)NC[C@H](O)COc1ccc(CC(N)=O)cc1,,inactive
Cn1c(=O)c2[nH]c(C3CCCC3)nc2n(C)c1=O,-14.5,
CCN(c1nc(N)c(C(=O)N=C(N)N)nc1Cl)C(C)C,1.28,
[Li+],4.56,
O=c1oc(Cl)c(Cl)c2ccccc12,3.25,
NC(N)=[N+]1CCc2ccccc2C1,3.64,
Nc1ncnc2c1ncn2C1CCCC1,2.8,
CCCCOC(=O)NS(=O)(=O)c1sc(CC(C)C)cc1-c1ccc(Cn2c(CC)nc3c(C)cc(C)nc32)cc1,-0.413,
Cc1cc2c(cc1Cl)N(C(=O)Nc1ccnc3ccccc13)CC2,-0.0241,
O=C(O)C1=CCCNC1,0.0428,
CCCCCCCCCC[Si](C)(C)CCC(=O)NC(Cc1ccc(C)cc1)c1ccccc1 (stereo not given),3.54,
COC(=O)C1=C(C)NC(C)=C([N+](=O)[O-])C1c1ccccc1C(F)(F)F (stereo not given),1.83,
NCC(O)C1CCCCCCC1 (stereo not given),-0.211,
NC(N)=NC(N)=Nc1ccccc1,-2.96,
COc1ccc2c(c1)c(CC(=O)O)c(C)n2C(=O)c1ccccc1,1.38,

SMILES,"activity change, negative = inhibition [%]",Potency
O=C(O)c1cc2cc(F)ccc2[nH]1,-0.065,
CCCOC(=O)c1c(-c2ccccc2)nc(CC)c(C(=O)SCC)c1CCC,-1.85,
CCCc1c(OCCCOc2ccc(OCC(=O)O)cc2)ccc(C(C)=O)c1O,-1.88,
Cn1c(=O)c2[nH]c(-c3ccc(S(=O)(=O)O)cc3)nc2n(C)c1=O,-2.82,
CC(=O)[C@H]1CCC2C3CC=C4C[C@@H](OS(=O)(=O)O)CC[C@]4(C)C3CC[C@@]21C (stereo not given in full),-13.9,
O=C(O)C1CCNCC1,5.1,
C[C@@H](NCCc1ccc(O)cc1)[C@@H](O)c1ccc(O)cc1,-13.6,
CC1CCN(CC[C@H]2CCCN2S(=O)(=O)c2cccc(O)c2)CC1,-8.82,
CNCCNS(=O)(=O)c1cccc2cnccc12,5.16,
O=C(O)Cc1ccc(O)c(O)c1,4.14,
Cc1ccc2c(c1)C(N1CCN(C)CC1)=Nc1cccnc1N2,-0.859,
CCN1C(=O)C=CC1=O,3.53,
CN1CCC2(CCN3CCc4c(oc5ccccc45)C3C2)N(C)C1=O (stereo not given),3.11,
NC1CONC1=O (stereo not given),2.74,
O=c1onc2cnc3ccccc3n12,-18.1,
CSC(N)=NCCC[C@H](N)C(=O)O,-1.79,
CC(=O)/C(C)=N/O,-1.28,
NC1(C(=O)O)CC1,2.16,
C#CC(N)CCC(=O)O (stereo not given),3.05,
C=CCN1CCc2cc(O)c(O)cc2C(c2ccccc2)C1 (stereo not given),4.05,
